The record followed here is PubChem BioAssay.

Each structure is given as a SMILES string. Active and inactive are the calls of the source.

Assay [1] in a line: small molecules captured by biotinylated probe aFSTL3 – biochemical, small-molecule microarray, fluorescence 635/667, stem cell growth factor project, primary screen (AID 1064).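 Further: measures binding of the biotinylated anti-FSTL3 antibody to printed compounds.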 As to conditions: higher = more signal.
The nature of assay [2]: binders from COS7 lysate, DM2A8 probe, primary screen, torsin A project, cell lysate, small-molecule microarray, fluorescence 635/667 (AID 1065). The note with it: higher = more signal, COS7 lysate expressing mutant human TOR1A.
A short description of assay [3]: small molecules captured by biotinylated probe aFGF2 – biochemical, small-molecule microarray, fluorescence 635/667, stem cell growth factor project, primary screen (AID 1067).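 Further: measures binding of biotinylated aFGF2 protein to printed compounds on slides; z-score merges feature fluorescence and signal-to-noise across triplicate slides.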 As to conditions: higher = more signal.
The nature of assay [4]: small molecules captured by biotinylated probe aFGF10 – biochemical, small-molecule microarray, fluorescence 635/667, stem cell growth factor project, primary screen (AID 1071).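 Further: score merges 667 nm spot intensity and signal to noise from triplicate slides.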 The note with it: higher = more signal.
Assay [5] concerns the target Neurogenic locus notch homolog protein 2 (Homo sapiens) (UniProt Q04721). The assay is described as follows: small molecules binding Notch2 protein – biochemical, small-molecule microarray, 635 nm fluorescence, stem cell growth factors, primary screen (AID 1073). The note with it: higher = more signal.
Assay [6] has as its target Pro-neuregulin-1, membrane-bound isoform (Homo sapiens) (UniProt Q02297). The assay is described as follows: small molecules binding neuregulin-1 protein – biochemical, small-molecule microarray, fluorescence 635/667, psychiatric disease protein project, primary screen (AID 1075).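 Further: score combines 667 nm spot fluorescence with signal to noise.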 The note with it: NRG1 binding, 635 nm fluorescence, higher = more signal.
Assay [7] concerns Neuregulin-1 EGF-like domain. The assay is described as follows: small molecules binding NRG1 EGF domain – biochemical, small-molecule microarray, 635 nm fluorescence, primary screen (AID 1081).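 Further: binding of the protein to compounds printed on small-molecule microarray slides.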 The note with it: higher = more signal.
A short description of assay [8]: FRG1 expression reporter modulators in myotubes – cell-based, C2C12 myotubes, firefly/Renilla luciferase, luminescence, FRG1 inhibition for FSHD, primary screen (AID 1084). The note with it: FRG1 promoter luciferase, higher = more signal, called active from +8 up or from −8 down.
Assay [9] can be described thus: small molecules captured by biotinylated probe aFST – biochemical, small-molecule microarray, fluorescence 635/667, stem cell growth factor project, primary screen (AID 1086).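 Further: score merges 667 nm fluorescence with signal-to-noise of each printed compound spot.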 The note with it: higher = more signal.
Assay [10] is described as follows: binders of probe aHhip on microarray, primary screen, stem cell growth factor project, biochemical, small-molecule microarray, fluorescence 635/667 (AID 1087).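 Further: score merges spot fluorescence at 667nm with spot signal to noise ratio.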 As to conditions: higher = more signal.
In assay [11] the test system is PRMT1 (protein arginine N-methyltransferase 1). The assay is described as follows: small molecules binding arginine methyltransferase PRMT1 – biochemical, small-molecule microarray, 635 nm fluorescence, primary screen (AID 1088).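 Further: binding of Prmt1 protein to compounds spotted on small-molecule microarray slides.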 As to conditions: higher = more signal.
The nature of assay [12]: growth effects on S. cerevisiae YJM789 – YJM789 clinical isolate, OD600, 24 h, basal, primary screen (AID 1089).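 Further: growth of clinical yeast isolate S. cerevisiae YJM 789 seeded 1000 cells per well; test concentration not given here.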 As to conditions: higher = more signal, called active from +8 up or from −8 down.
The nature of assay [13]: S. pombe growth modifiers, basal conditions – strain 972, OD600, 24 h, no modulator, primary screen (AID 1090).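 Further: basal condition with compound alone and no growth modifier present; test concentration not given here.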 The note with it: S. pombe 972 growth, higher = more signal, called active from +8 up or from −8 down.
Assay [14] can be described thus: budding yeast growth modifiers under rapamycin – strain BY4716, OD600, 96 h, primary screen (AID 1091). Further: test concentration not given here. The note with it: S. cerevisiae BY4716 + rapamycin, higher = more signal, called active from +8 up or from −8 down.
Assay [15] addresses Torsin-1A-interacting protein 2 (Homo sapiens) (UniProt Q8NFQ8). Description: small molecules binding lysate-expressed LULL1 – cell lysate, human LULL1 lysate, 635/667 nm fluorescence, primary screen (AID 1092).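 Further: probe is lysate of COS7 cells overexpressing human LULL1; score merges per-feature 667 nm fluorescence with signal-to-noise.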 As to conditions: small-molecule microarray, hLULL1 lysate binding, 635 nm fluorescence; higher = more signal.
Assay [16] in a line: optical density change of DRC41 E. coli – strain DRC41, OD650, 24 h, E. coli filamentation project, primary screen (AID 1093).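 Further: MC1000 strain lacking acrAB efflux and sulA so SOS filamentation is blocked; test concentration not given here.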 As to conditions: E. coli DRC41 growth, higher = more signal, called active from +8 up or from −8 down.
Assay [17] in a line: probe aLefty2 binding to arrayed compounds – biochemical, biotinylated probe, 635/667 nm fluorescence, primary screen (AID 1094).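 Further: score merges spot fluorescence near 667 nm with spot signal-to-noise ratio.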 As to conditions: small-molecule microarray, higher = more signal.
Assay [18] has as its system Noggin (protein binding on small-molecule microarray). The assay is described as follows: small molecules binding Noggin protein – biochemical, 635/667 nm fluorescence, primary screen (AID 1095).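 Further: score merges 667 nm feature fluorescence with signal to noise over triplicate slides.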 As to conditions: 635 nm fluorescence, higher = more signal.
For assay [19], the target named is Neurogenic locus notch homolog protein 3 (Homo sapiens) (UniProt Q9UM47). The assay is described as follows: small molecules binding NOTCH3 protein – biochemical, 635/667 nm fluorescence, primary screen (AID 1096). As to conditions: small-molecule microarray, 635 nm fluorescence, higher = more signal.
The nature of assay [20]: probe aEGFR binding to arrayed compounds – biochemical, biotinylated probe, 635/667 nm fluorescence, primary screen (AID 1097).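 Further: probe is a biotinylated anti-EGFR antibody binding compounds printed on slides; score combines fluorescence near 667 nm and signal to noise of each spot.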 The note with it: small-molecule microarray, higher = more signal.

Chain of Neurogenic locus notch homolog protein 3 (Homo sapiens) (Q9UM47 whole entry, looked up): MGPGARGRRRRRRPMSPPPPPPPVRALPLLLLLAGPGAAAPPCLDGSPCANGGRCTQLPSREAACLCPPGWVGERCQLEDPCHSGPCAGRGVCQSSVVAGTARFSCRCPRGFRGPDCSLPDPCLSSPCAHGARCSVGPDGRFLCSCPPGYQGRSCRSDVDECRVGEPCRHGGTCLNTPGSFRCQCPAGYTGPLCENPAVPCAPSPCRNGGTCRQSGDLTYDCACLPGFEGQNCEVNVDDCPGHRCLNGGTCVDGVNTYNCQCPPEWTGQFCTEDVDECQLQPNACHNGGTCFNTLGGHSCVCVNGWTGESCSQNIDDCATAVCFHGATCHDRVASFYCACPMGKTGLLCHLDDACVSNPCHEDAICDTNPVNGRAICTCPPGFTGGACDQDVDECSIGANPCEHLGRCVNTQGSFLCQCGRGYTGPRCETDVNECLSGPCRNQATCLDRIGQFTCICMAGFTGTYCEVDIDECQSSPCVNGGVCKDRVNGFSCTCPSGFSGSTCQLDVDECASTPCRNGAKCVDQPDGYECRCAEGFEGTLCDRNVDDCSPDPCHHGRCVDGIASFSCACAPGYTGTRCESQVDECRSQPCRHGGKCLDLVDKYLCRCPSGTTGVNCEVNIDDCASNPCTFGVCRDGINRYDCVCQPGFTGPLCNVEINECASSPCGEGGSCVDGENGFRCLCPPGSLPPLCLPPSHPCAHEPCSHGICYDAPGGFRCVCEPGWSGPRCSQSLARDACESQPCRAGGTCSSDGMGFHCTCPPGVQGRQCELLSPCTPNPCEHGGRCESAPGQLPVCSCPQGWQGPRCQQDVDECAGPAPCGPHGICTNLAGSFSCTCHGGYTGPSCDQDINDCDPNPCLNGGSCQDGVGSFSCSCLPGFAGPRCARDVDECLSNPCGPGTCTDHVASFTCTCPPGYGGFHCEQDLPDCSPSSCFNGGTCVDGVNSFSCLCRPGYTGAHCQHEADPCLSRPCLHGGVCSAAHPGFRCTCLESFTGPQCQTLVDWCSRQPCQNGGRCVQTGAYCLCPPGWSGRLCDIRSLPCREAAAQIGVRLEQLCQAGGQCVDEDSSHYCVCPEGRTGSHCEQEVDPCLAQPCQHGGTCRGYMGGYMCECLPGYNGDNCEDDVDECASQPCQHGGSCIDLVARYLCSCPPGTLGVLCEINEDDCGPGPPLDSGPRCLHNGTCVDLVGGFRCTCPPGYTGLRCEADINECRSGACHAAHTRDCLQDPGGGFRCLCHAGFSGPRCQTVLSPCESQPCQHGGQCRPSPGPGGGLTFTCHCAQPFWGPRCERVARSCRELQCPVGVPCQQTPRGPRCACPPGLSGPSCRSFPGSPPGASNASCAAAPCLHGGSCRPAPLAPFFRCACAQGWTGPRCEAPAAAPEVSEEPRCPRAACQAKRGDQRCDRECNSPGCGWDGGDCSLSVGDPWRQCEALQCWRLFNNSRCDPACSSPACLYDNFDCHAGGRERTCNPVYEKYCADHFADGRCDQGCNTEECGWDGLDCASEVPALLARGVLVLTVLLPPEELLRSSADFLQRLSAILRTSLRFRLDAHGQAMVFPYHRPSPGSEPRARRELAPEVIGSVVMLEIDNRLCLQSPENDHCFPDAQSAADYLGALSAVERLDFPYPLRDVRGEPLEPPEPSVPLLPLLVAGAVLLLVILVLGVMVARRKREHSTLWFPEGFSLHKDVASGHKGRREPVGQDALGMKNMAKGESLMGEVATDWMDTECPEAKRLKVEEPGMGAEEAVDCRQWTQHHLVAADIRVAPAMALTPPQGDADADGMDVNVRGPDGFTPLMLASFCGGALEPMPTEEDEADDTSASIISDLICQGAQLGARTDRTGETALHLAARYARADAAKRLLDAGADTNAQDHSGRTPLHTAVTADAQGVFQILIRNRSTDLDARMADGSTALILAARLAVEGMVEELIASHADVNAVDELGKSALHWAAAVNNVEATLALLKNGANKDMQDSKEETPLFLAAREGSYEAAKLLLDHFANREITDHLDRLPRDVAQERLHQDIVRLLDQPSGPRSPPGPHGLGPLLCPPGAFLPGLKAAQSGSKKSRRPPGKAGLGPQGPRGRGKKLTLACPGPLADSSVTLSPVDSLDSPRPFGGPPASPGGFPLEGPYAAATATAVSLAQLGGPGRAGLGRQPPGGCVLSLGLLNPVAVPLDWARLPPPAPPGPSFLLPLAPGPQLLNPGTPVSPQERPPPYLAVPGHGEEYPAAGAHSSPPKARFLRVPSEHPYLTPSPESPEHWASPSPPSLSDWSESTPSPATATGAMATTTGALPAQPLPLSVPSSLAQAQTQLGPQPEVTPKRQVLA
Chain of Torsin-1A-interacting protein 2 (Homo sapiens) (Q8NFQ8 whole entry, looked up): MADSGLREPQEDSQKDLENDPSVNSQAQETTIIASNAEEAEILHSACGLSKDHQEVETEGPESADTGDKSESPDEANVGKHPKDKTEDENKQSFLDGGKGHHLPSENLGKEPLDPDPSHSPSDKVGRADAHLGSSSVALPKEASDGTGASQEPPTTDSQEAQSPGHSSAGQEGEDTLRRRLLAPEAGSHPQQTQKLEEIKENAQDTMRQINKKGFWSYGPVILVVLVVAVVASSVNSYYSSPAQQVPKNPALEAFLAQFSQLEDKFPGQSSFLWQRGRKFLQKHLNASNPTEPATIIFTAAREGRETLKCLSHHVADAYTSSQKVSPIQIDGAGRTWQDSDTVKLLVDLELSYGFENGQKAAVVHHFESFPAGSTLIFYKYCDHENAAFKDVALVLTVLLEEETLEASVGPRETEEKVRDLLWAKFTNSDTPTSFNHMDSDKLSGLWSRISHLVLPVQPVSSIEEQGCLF
Chain of Pro-neuregulin-1, membrane-bound isoform (Homo sapiens) (Q02297 whole entry, looked up, the tested form may be a part, canonical isoform): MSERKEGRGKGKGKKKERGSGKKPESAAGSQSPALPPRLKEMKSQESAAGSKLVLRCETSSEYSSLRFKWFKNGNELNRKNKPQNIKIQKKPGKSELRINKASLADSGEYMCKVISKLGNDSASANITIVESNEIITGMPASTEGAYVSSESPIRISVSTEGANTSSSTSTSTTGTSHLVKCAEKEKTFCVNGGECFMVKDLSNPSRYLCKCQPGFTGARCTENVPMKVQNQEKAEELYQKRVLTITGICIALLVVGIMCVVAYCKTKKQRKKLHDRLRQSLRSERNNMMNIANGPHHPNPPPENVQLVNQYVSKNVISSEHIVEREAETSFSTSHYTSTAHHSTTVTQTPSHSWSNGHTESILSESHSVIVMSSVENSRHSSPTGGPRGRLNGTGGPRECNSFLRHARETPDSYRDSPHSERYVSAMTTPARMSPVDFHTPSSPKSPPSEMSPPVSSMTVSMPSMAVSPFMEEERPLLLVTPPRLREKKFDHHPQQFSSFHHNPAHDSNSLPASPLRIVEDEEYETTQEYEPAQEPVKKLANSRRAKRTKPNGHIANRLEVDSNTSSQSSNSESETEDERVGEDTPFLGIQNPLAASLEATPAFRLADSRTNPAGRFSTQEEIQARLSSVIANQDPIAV

As for `CC(C)C(=C=CC[C@@H](O)c1cccc(OCCO)c1)CCO`, the composite z-score in assay [1] is -0.226; in assay [2] it was 0.17; in [3], -0.085; in [4], 0.742; in assay [5], 0.271; in [6], -0.163. Further, the composite z-score in assay [7] is 0.364; in assay [9] it was 0.321; in [10] it was 0.0505; in assay [11], -0.102; in assay [15] it was 1.07; in [17], -0.0003. Besides, the composite z-score in [18] amounted to 0.305; in assay [19], 0.454; in [20] it was 0.0241. Also, the z-score in assay [8] was -0.202 (inactive); in assay [12], 0.493 (inactive); in [13], -0.0344 (inactive); in assay [14], -0.0595 (inactive); in [16], 0.739 (inactive).

For `Cc1c(NC(=O)/C(C#N)=C/c2ccc(Cl)cc2)c(=O)n(-c2ccccc2)n1C`, the composite z-score in [1] is -0.268; in assay [2], -0.113; in assay [3], -0.0909; in assay [4], 0.589; in [5], 0.746; in assay [6], 0.942. Further, the composite z-score in assay [7] was 1.2; in assay [9], 0.52; in assay [10], 0.0623; in assay [11] it was 0.505; in assay [15], 1.55; in [17] it was -0.0657. Further, the composite z-score is 0.532 in assay [18], 0.992 in assay [19] and -0.153 in [20]. The z-score was -0.131 (inactive) in assay [8]; -1.53 (inactive) in assay [12]; -1.57 (inactive) in [13]; -0.311 (inactive) in [14]; -0.155 (inactive) in assay [16].

`C=CC[C@@]12N=C(c3ccc(OCCCO)cc3)O[C@@H]1c1ccccc1N(Cc1ccccc1)C2=O`: the composite z-score in assay [1] was 1.16; in assay [2], 1.43; in assay [3], 0.302; in assay [4], 0.524; in assay [5] it was 0.552; in assay [6] it was 1.44. Also, the composite z-score was determined as 1.31 in assay [7]; 2.19 in assay [9]; 0.145 in [10]; 1.54 in assay [11]; 3.14 in [15]; 0.145 in assay [17]. Further, the values for the composite z-score in assay [18], in [19] and in assay [20] were 1.72, 1.08 and 0.0631, respectively. Moreover, the z-score was -3.36 (inactive) in [8]; -0.965 (inactive) in assay [12]; -1.53 (inactive) in assay [13]; 1.86 (inactive) in [14]; 1.12 (inactive) in assay [16].

With `COCC(=C=CC[C@@H](O)c1ccc(OCCO)cc1)C[C@@H](O)COCc1ccccc1`, the composite z-score in assay [1] is 0.158; in assay [2] it was -0.187; in assay [3], -0.015; in [4], 0.734; in assay [5], 0.726; in [6] it was 1.11. Besides, the composite z-score in assay [7] is 1.07; in assay [9] it was 0.543; in [10] it was 0.111; in [11] it was 1.55; in assay [15], 3.16; in [17] it was 0.0282. The composite z-score worked out at 1.43 in [18], 0.964 in [19] and 0.049 in assay [20]. In addition, the z-score is -1.1 (inactive) in [8]; -1.31 (inactive) in [12]; -0.979 (inactive) in [13]; -0.474 (inactive) in assay [14]; 1.55 (inactive) in [16].

Turning to `C[N+](C)(C)CCCCCCNC(=O)[C@@H]1C[C@@H]2C(=O)N[C@@H](Cc3ccccc3)C(=O)N2[C@@H]1c1ccc(O)cc1`, the composite z-score was -0.283 in assay [1]; 1.18 in assay [2]; -0.0138 in [3]; 0.33 in assay [4]; 0.581 in [5]; 1.73 in [6]. The composite z-score in [7] was 1.03; in assay [9], 0.957; in assay [10], 0.0373; in [11], 1.54; in assay [15], 3.06; in assay [17] it was -0.183. Further, the composite z-score in assay [18] was found to be 1.46; in [19], 1.04; in assay [20], 0.0144. Also, the z-score in [8] was 2.56 (inactive); in assay [12], -0.351 (inactive); in assay [13], -0.193 (inactive); in [14], -0.496 (inactive); in assay [16], -0.0343 (inactive).
